Inconclusive results are not listed. Where a call stands in place of a potency, no number is given. Active and inactive are the calls of the source. Calls come from the whole dose curve; as a rule, active = well fitted cell-killing curve with a large enough effect in the repeat runs; inconclusive = weak or mixed curves, or effect the other way; inactive = no such curve, though single readings can be large or run the other way.
Potency is the fitted concentration of half-maximal effect.

This experiment can be described thus: qHTS assay for small molecule activators of the heat shock response signaling pathway - cell viability counter screen (AID 743209). Note: nearly all actives have a fitted effect of over 50% in size. The following applies: HSE-bla HeLa viability, CellTiter-Glo luminescence, 5 h; series mostly up to 62.6 µM. An excerpt:
U.S. Tox21 Program National Center for Advancing Translational Sciences [NCATS] NIH Chemical Genomics Center [NCGC] U.S. Environmental Protection Agency [EPA] National Institutes of Environmental Health Sciences [NIEHS] National Toxicology Program [NTP] U.S. Food and Drug Administration [FDA] Tox21 Assay Overview: Various chemicals, environmental and physiological stress conditions may lead to the activation of heat shock response/ unfolded protein response (HSR/UPR). There are three heat shock transcription factors (HSFs) (HSF-1, -2, and -4) mediating transcriptional regulation of the human HSR. To identify the compounds that activate HSR signaling, HSE-bla HeLa cell line (Invitrogen, Carlsbad, CA, USA) containing a beta-lactamase reporter gene under the control of the heat shock response elements was used to screen Tox21 10K compound library. The cytotoxicity of the Tox21 compound library against the HSE-bla HeLa cell line was tested in parallel by measuring the cell viability using CellTiter-Glo assay (Promega, Madison, WI) in the same wells.
Tox21 Assay Protocol Summary: The CellSensor HSE-bla HeLa cells (Invitrogen, Carlsbad, CA, USA) were dispensed at 1500 cells/6uL/well into 1536-well black wall/clear bottom plates using a Multidrop combi (Thermo Fisher Scientific, Waltham, MA) dispenser. After the assay plates were incubated at 37 C and 5% CO2 overnight, 23 nL of compounds dissolved in DMSO, positive controls or DMSO only was transferred to the assay plate by a Pintool station (Kalypsys, San Diego, CA). The plates were incubated at 37 C for 5 h. After 1 uL of LiveBLAzerTM B/G FRET substrate was added using a Flying Reagent Dispenser (FRD, Beckman Coulter, Indianapolis, IN, USA), the plates were incubated at room temperature for 2.5 h, and fluorescence intensity was measured by an Envision plate reader (PerkinElmer, Shelton, CT). For cell viability readout that measures cytotoxicity, 3 ul/well of CellTiter-Glo reagent was added into the assay plates using a FRD. After 30 min incubation at room temperature, the luminescence intensity in the plates was measured using a ViewLux (PerkinElmer) plate reader.
`Nc1c(I)cc(I)c(C(=O)N(CCC(=O)O)c2ccccc2)c1I`: the Potency entry was “inactive”.

Turning to `COc1ccc(C(=O)c2cccc(O)c2)c(OC)c1`, the Potency result was “inactive”.

Regarding `CCC1(C)CC(=O)NC1=O` (stereo not given), the Potency entry was “inactive”.

For the compound `CC1(C)C(=O)N(Br)C(=O)N1Cl`, the Potency result was “inactive”.

On to `CCCCCCCC/C=C\CCCCCCCC(=O)OC(CO)CO`, for which the Potency was 43.6 µM (active).

Consider `COC(=O)CC(=O)C(C)(C)C`, for which the Potency result was “inactive”.

Take `O=C(Nc1ccc([N+](=O)[O-])cc1)Nc1ccc([N+](=O)[O-])cc1`: the Potency entry was “inactive”.

As to `Cc1ccnc2ccccc12`, the Potency result is “inactive”.

On to `O=C(N/N=C/c1ccc([N+](=O)[O-])o1)c1ccc(O)cc1`, for which the Potency result was “inactive”.

Turning to `CC(C)=CC=O`, the Potency entry is “inactive”.

`CCCCCCCCCCOS(=O)(=O)O`: the Potency entry was “inactive”.

In the case of `CCCCCCCCCCCCCCC[C@H](O)[C@@H](N)CO`, the Potency result was “inactive”.

For the compound `O=C(O)c1ccc(CO)o1`, the Potency entry was “inactive”.

`OCCSc1ccccc1`: the Potency result was “inactive”.

As to `CN1CCN(c2c(F)cc3c(=O)c(C(=O)O)cn4c3c2OCN4C)CC1`, the Potency entry is “inactive”.

In the case of `C=CC(=C)CCCC(C)(C)OC(C)=O`, the Potency result was “inactive”.

`C=CC(C)(O)CCCC(C)CCCC(C)CCCC(C)C` (stereo not given): the Potency entry is “inactive”.

Take `N#C/C(=C1/SC[C@@H](c2ccc(Cl)cc2Cl)S1)n1ccnc1`: the Potency entry was “inactive”.

For `CCOC(=N)CC(=O)OCC`, the Potency entry is “inactive”.

For `C1COCO1`, the Potency result is “inactive”.

`CCn1nc(C)c2c1C(=O)NCC(c1ccc(O)cc1)=N2`: the Potency entry is “inactive”.

Regarding `Cc1ccc(Nc2nccc(N(C)c3ccc4c(C)n(C)nc4c3)n2)cc1S(N)(=O)=O`, the Potency entry is “inactive”.

As to `C[C@@H]1C[C@H]2[C@@H]3CCC4=CC(=O)C=C[C@]4(C)[C@@]3(F)[C@@H](O)C[C@]2(C)[C@H]1C(=O)CO`, the Potency result was “inactive”.

Consider `C=CC(C)(C)CC(=O)OC`, for which the Potency result was “inactive”.

For `CCCCCCCCCCCCCCCCBr`, the Potency entry was “inactive”.

Regarding `COc1cc2c(N3CCN(C(=O)Nc4ccc(OC(C)C)cc4)CC3)ncnc2cc1OCCCN1CCCCC1`, the Potency result was “inactive”.

With `NC(=O)N(O)[C@@H]1C=C[C@H](Oc2cccc(Oc3ccc(F)cc3)c2)C1`, the Potency entry was “inactive”.

Turning to `O=C(CCCCCCC(=O)Nc1ccccc1)NO`, the Potency entry is “inactive”.

`O=C(Nc1ccccc1)Nc1ccccc1`: the Potency result is “inactive”.

As to `C[Si]1(C)O[Si](C)(C)O[Si](C)(C)O1`, the Potency entry was “inactive”.

In the case of `Cc1nc2ccccn2c(=O)c1CCN1CCC(C(=O)c2ccc(F)cc2)CC1`, the Potency result was “inactive”.

With `CC(C)CCCCCOC(=O)CCCCC(=O)OCCCCCC(C)C`, the Potency entry was “inactive”.

For the compound `CCOCCn1c(C2CCN(CCc3ccc(C(C)(C)C(=O)O)cc3)CC2)nc2ccccc21`, the Potency entry is “inactive”.

Take `NC(=O)Cn1c(=O)cc(CCN2CCN(c3nccc4sccc34)CC2)c2ccc(F)cc21`: the Potency result was “inactive”.

For the compound `CC(C)CCCC(=O)O`, the Potency result is “inactive”.

Consider `CC1(C)O[C@@H]2C[C@H]3[C@@H]4CCC5=CC(=O)C=C[C@]5(C)[C@H]4[C@@H](O)C[C@]3(C)[C@]2(C(=O)CO)O1`, for which the Potency result is “inactive”.

In the case of `Cc1cc2nc3ccc(=[N+](C)C)cc-3sc2cc1N`, the Potency entry was “inactive”.

For `CC(CCO)CCc1ccccc1` (stereo not given), the Potency result is “inactive”.

`CCCc1c(OCCCOc2ccc(OCC(=O)O)cc2)ccc(C(C)=O)c1O`: the Potency entry is “inactive”.

As for `OCC1CC=CCC1` (stereo not given), the Potency entry was “inactive”.

(Values after PubChem BioAssay (Tox21).)
